# From PubChem BioAssay (NCATS)
# Results filed as inconclusive are left out. Calls of active or inactive are those of the source. Calls follow the shape of the dose curve; as a rule, active = well fitted cell-killing curve with a large enough effect; inconclusive = small, poorly fitted or top-dose-only effect; inactive = flat fitted curve, though single readings scatter.
# Experiment: qHTS of pediatric cancer cell lines to identify multiple opportunities for drug repurposing: Primary screen for TC32 cells (AID 1347089); also: nearly all actives have a fitted effect of over 60% in size
# Settings: TC32 Ewing sarcoma viability, CellTiter-Glo luminescence, 48 h; series mostly up to 45.8 µM; activity change, negative = cytotoxic: at the top concentration
# Text: Drug repurposing or repositioning has been offered as a strategy for drug development in oncology programs. This approach has special potential for childhood cancers and other rare or orphan diseases, where the expected return on new drug development has been a disincentive to pharmaceuticals.
# In this project we exploit the poly-pharmacology of drugs to discover new indications via phenotypic screening of a panel of 19 well-characterized cell lines derived from solid tumors seen in children and adolescents. The goal is to identify approved drugs with previously unrecognized anticancer properties that has the potential to reveal new mechanisms and biological processes involved in carcinogenesis or drug resistance. We employed a titration-based paradigm (quantitative high-throughput screening or qHTS), where all compounds were tested at multiple concentrations for their effect on cell viability. Concentration-response curves (CRCs) were derived directly from the primary screen, and both potency and efficacy values were used to identify compounds with robust bioactivity profiles. We screened the NIH Chemical Genomics Center (NCGC) Pharmaceutical Collection (NPC) and Mechanism Interrogation Plate (MIPE) small molecule collections of approved and investigational compounds against these cell lines; and measured metabolically active cells after 48 hours of compound treatment as a proxy for cell viability.
# Assay Submitter: Nathalia J. Martinez, National Center for Advancing Translational Sciences, National Institutes of Health, Rockville, MD, USA; email: natalia.martinez@nih.gov
# [1] Shen, M et al. Quantitative high-throughput phenotypic screening of pediatric cancer cell lines identifies multiple opportunities for drug repurposing. Oncotarget 2017 Dec 19;9(4):4758-4772. PMID 29435139.
# The cells were obtained from University of North Carolina (UNC), Pediatric Preclinical Testing Program (PPT), and Coriell Institute (CI).
# qHTS cell viability assay:
# Cells were assayed in growth media at a density of 500-1,000 cells/well. Five microliters of cells were dispensed into 1,536-well, white, solid-bottom, TC-treated plates (Greiner Bio One) using a multidrop dispenser and incubated at 37 degrees C, 5% CO2, under a humidified atmosphere for 5 hours. Twenty-three nanoliters of compounds and controls (neutral control DMSO or positive control bortezomib at final concentration of 2.3 uM) were subsequently transferred by Kalypsys pintool. For primary screens, the MIPE collection was tested at 11-point dilutions (final concentrations range from 0.78 nM to 46 µM) and the NPC collection at 8-point dilutions (final concentrations range from 0.59 nM to 46 µM). Compounds tested in follow-up screens were assayed at 11-point dilutions. Cells were incubated for 48 hours, followed by addition of 3 uL of CellTiter-Glo (Promega). After a 15min incubation at room temperature, samples were analyzed for luminescence intensity using a ViewLux High-throughput CCD imager equipped with clear filters.
# % is scaled to controls: 0 for no effect and ±100 for the full control effect.
row,Structure (SMILES),"activity change, negative = cytotoxic"
1,COc1cc(OC)nc(O[C@H](C(=O)O)C(OC)(c2ccccc2)c2ccccc2)n1,10.8% (inactive)
2,CC(C)C(=O)Nc1cccc(C(F)(F)F)c1,14.8% (inactive)
3,C[C@H]1C[C@@H]2[C@H]([C@@H](O)C[C@@]3(C)[C@H]2CC[C@]3(O)C(=O)CO)[C@@]2(C)C=CC(=O)C=C12,9.39% (inactive)
4,CCCCCCn1c(=O)c2c(ncn2C)n(C)c1=O,17.4% (inactive)
5,O=C(O)CNC(=O)CNC(=O)CNC(=O)CSC(=O)c1ccccc1,9.16% (inactive)
6,CCOC(=O)O[C@]1(C(=O)OCCl)CC[C@H]2[C@@H]3CCC4=CC(=O)C=C[C@]4(C)[C@H]3[C@@H](O)C[C@@]21C,21.4% (inactive)
7,C[C@@H]1C[C@H]2[C@@H]3CCC4=CC(=O)C=C[C@]4(C)[C@@]3(F)[C@@H](O)C[C@]2(C)[C@@]1(O)C(=O)COC(=O)c1ccncc1,11.7% (inactive)
8,CC(C)C(=O)Nc1cccc(C2CN3CCSC3=N2)c1 (stereo not given),-3.86% (inactive)
9,Cc1nc2n(c(=O)c1CCN1CCC(C(=O)c3ccc(F)cc3)CC1)CCS2,-3.62% (inactive)
10,[O-][n+]1cccc(/C(Cl)=N/OC[C@@H](O)CN2CCCCC2)c1,14.4% (inactive)
11,CN1C(=O)c2ccccc2C1=O,10% [at 92.2 µM] (inactive)
12,CN1CCC(=C2c3ccccc3CCc3cccnc32)CC1,11.4% (inactive)
13,Fc1ccc(C(c2ccc(F)cc2)N2CCNCC2)cc1,0.587% (inactive)
14,O=C(O)C1CCC1,12.7% (inactive)
15,Oc1ccccc1,13.8% (inactive)
16,Cc1cc(O)c(C)c(C)c1O,5.78% (inactive)
17,CCN(CC)CC(=O)Oc1ccc(NC(C)=O)cc1,14.6% (inactive)
18,CCOC(=O)[C@H](CCc1ccccc1)N[C@@H](C)C(=O)N(CC(=O)O)C1Cc2ccccc2C1,-6% (inactive)
19,Cc1cccc(OCC(O)CNC(C)(C)C)c1C (stereo not given),-2.19% (inactive)
20,Cc1oc(=O)oc1COC(=O)[C@@H]1N2C(=O)[C@@H](NC(=O)[C@H](N)c3ccccc3)[C@H]2SC1(C)C,1.58% (inactive)

row,Structure (SMILES),"activity change, negative = cytotoxic"
1,Nc1c(I)cc(I)c(C(=O)N(CCC(=O)O)c2ccccc2)c1I,3.08% (inactive)
2,CN1CCC(N(Cc2cccs2)c2ccccc2)CC1,-3.86% (inactive)
3,CC(C)Cc1ccc(C(C)C(=O)OCc2ccccn2)cc1 (stereo not given),11.1% (inactive)
4,C=CC[N+]1([C@H]2C[C@H]3[C@@H]4CC[C@H]5C[C@H](OC(C)=O)[C@@H](N6CCCCC6)C[C@]5(C)[C@H]4CC[C@]3(C)[C@H]2OC(=O)CC)CCCCC1,9.38% (inactive)
5,CC(=O)CC/C=C(\C)CC/C=C(\C)CC/C=C(\C)CCC=C(C)C,12.7% (inactive)
6,C[C@]12CCC(=O)C=C1CC[C@@H]1[C@@H]2[C@@H](O)C[C@@]2(C)[C@H]1CC[C@]2(O)C(=O)COC(=O)CCC(=O)O,6.68% (inactive)
7,CCCN(CCC)C(=O)C(CCC(=O)OCCCN1CCN(CCOC(=O)Cc2c(C)n(C(=O)c3ccc(Cl)cc3)c3ccc(OC)cc23)CC1)NC(=O)c1ccccc1 (stereo not given),-2.6% (inactive)
8,COc1ccc2c(c1)c(CC(=O)OC/C=C(\C)CC/C=C(\C)CCC=C(C)C)c(C)n2C(=O)c1ccc(Cl)cc1,4.39% (inactive)
9,CC(NC(CCc1ccccc1)C(=O)O)C(=O)N1C(=O)N(C)CC1C(=O)O (stereo not given),15.6% (inactive)
10,Cc1ccc2c(Cl)cc(Cl)c(O)c2n1,9.48% (inactive)
11,CC1CN(c2cc3c(cc2F)c(=O)c(C(=O)O)cn3-c2ccc(F)cc2F)CCN1 (stereo not given),-4% [at 4.81 µM] (inactive)
12,CC(C)NCCCC1(C(N)=O)c2ccccc2-c2ccccc21,3.88% (inactive)
13,O=c1[nH]c(=O)n([C@H]2O[C@H](CO)[C@@H](O)[C@@H]2O)cc1/C=C\Br,11.1% (inactive)
14,CCOC(=O)NNc1nncc2ccccc12,7.62% (inactive)
15,CCCC(=O)c1cc(O)c(O)cc1O,-0.295% [at 92.2 µM] (inactive)
16,COC(=O)c1cc(Cl)ccc1NS(=O)(=O)C(F)(F)F,0.293% (inactive)
17,CCOc1ccc(NS(=O)(=O)c2ccc(N)cc2)nn1,14.4% (inactive)
18,CCN(CC)CC(=O)Nc1c(C)cccc1C(=O)OC,-13.1% (inactive)
19,NCC(=O)O,9.61% [at 16 µM] (inactive)
20,CNC(=O)c1c(I)c(NC(C)=O)c(I)c(C(=O)O)c1I,12% (inactive)
